# Results as given in PubChem BioAssay AID1224864 (Chung Lab, Department of Pediatrics, Emory University, 2016).
# “And” between values parts separate entries of the source, which are not always exact repeats. Equal values may be shown once. The whole screen tested about 2,000 compounds, of which about 20 (1%) were called active. No rule for the calls is given here. The list comes from a sample in which actives are over-represented; it also holds similar structures and randomly drawn compounds. Residues, ends and D or L forms follow the SMILES beside them.
# Target: Cystic fibrosis transmembrane conductance regulator (Homo sapiens) (UniProt P13569)
# Sequence (P13569 whole entry, looked up, stated change not applied): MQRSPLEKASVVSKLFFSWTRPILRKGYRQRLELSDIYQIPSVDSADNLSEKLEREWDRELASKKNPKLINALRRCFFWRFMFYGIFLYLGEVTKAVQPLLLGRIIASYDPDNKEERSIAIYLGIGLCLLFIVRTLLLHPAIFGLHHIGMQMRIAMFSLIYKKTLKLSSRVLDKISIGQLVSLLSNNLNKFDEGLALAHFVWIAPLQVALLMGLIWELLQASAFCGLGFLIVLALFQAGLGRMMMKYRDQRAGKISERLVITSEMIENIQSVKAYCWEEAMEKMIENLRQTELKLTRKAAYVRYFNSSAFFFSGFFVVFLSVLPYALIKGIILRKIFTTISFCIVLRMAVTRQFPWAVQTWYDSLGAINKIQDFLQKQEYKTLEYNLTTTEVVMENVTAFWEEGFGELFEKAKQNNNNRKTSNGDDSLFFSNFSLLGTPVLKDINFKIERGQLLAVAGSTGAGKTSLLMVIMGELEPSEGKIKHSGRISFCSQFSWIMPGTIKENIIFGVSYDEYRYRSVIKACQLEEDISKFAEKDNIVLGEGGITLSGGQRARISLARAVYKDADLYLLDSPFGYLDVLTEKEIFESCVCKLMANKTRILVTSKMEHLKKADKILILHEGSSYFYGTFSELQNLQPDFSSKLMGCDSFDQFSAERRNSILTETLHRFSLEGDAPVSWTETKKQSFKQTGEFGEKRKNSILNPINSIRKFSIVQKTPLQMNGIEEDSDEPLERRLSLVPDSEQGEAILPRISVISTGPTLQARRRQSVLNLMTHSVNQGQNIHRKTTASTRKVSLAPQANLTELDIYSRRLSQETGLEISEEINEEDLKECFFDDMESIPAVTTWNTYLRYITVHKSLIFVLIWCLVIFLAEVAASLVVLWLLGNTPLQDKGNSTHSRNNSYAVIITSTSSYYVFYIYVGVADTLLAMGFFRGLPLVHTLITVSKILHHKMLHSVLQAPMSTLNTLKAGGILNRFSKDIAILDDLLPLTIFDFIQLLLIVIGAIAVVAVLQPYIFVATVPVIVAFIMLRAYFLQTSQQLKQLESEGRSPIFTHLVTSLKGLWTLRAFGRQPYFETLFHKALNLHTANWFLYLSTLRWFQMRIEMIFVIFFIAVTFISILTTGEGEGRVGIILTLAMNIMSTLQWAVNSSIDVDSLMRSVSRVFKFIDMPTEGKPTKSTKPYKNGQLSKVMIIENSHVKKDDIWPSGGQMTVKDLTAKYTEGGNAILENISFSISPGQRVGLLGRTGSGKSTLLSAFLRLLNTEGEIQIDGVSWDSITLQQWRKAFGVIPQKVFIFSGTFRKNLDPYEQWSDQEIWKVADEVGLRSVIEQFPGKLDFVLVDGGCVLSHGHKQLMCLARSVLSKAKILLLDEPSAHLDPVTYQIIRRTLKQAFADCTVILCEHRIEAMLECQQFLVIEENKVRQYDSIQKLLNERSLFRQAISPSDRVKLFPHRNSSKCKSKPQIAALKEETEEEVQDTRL
# Assay: F508del-CFTR plasma membrane relocalization enhancers – imaging, HeLa, high-content microscopy, immunofluorescence, primary screen (AID 1224864);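 also: HeLa cells stably expressing F508del-CFTR stained with 3G11 antibody against NBD1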;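 as to plasma membrane CFTR intensity: mean immunofluorescence in a thin cell-margin band taken as plasma membrane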
# Settings: PM immunofluorescence imaging, 24 h, at 10 µM, stronger effect = higher value, relative to vehicle wells set at 100; total CFTR intensity: measured here: total cellular F508del-CFTR signal
Compound,plasma membrane CFTR intensity,total CFTR intensity
CCN(CC)CCCNC(=O)C1c2ccccc2Oc2ccccc21,84% (inactive),85%
Cc1ccc2occ(C(=O)c3ccco3)c(=O)c2c1,86% (inactive),90%
CN1C(=O)C(O)(CC(=O)c2ccccc2O)c2cc(Br)ccc21 (stereo unspecified),159% (inactive),190%
C[C@]12CC[C@@H]3c4ccc(O)cc4CC[C@H]3[C@@H]1CC[C@@H]2OC(=O)CCC(=O)O,78% (inactive),84%
Cc1cccc(CN2CCN(C(c3ccccc3)c3ccc(Cl)cc3)CC2)c1 (stereo unspecified),92% (inactive),107%
N#C/C(C(N)=O)=c1/ccc2c(c1)N1C3=C(CCCC3)CC3CCCCC31N=2 (stereo unspecified),109% (active),123%
CCOC(=O)c1ccc(NC(=S)NCCc2ccccc2F)cc1,81% (inactive),78%
Cc1cc(/C=N/O)c(C)n1-c1ccc(Br)cc1,78% (inactive),82%
CC(=O)NC(CC(C)C)C(=O)NC(Cc1ccccc1)C(N)=O (stereo not drawn) (Ac-Leu-Phe-NH2; configuration not given here),91% (inactive),94%
O=C(CCCCC(=O)NC1CCCC1)NC1CCCC1,90% (inactive),90%
O=C1C=CC(=O)C(C2=C3C(=O)N(CCc4ccccc4)CC(=O)N3CCC2)=C1,108% (active),124%
O=c1c2[nH]c3ccccc3c2ncn1CCC1=CCCCC1,87% (inactive),88%
COc1ccc(OC(C)C(=O)Nc2ccc([N+](=O)[O-])cc2)cc1 (stereo unspecified),76% (inactive),72%
COc1ccc(C2c3c(n[nH]c3C)CC(C)(O)C2C(C)=O)cc1OC (stereo unspecified),87% (inactive),86%
C/C(=N\N=C1/NC(=O)C(CC(=O)Nc2ccc(Cl)cc2)S1)c1ccco1 (stereo unspecified),81% (inactive),80%
CCc1cc(=O)oc2cc(OCC=C(C)C)ccc12,95% (inactive),98%
CC(COc1ccccc1)NC(C)C(O)c1ccc(O)cc1 (stereo unspecified),104% (active),121%
O=C(NCc1ccc2c(c1)OCO2)c1ccc2c(c1)OCCO2,80% (inactive),80%
Cc1ccc2c(c1)c1c(n2C)C(=O)CCC1,76% (inactive),75%
CC(NC(=O)c1cccnc1)C(=O)O (stereo unspecified),75% (inactive),73%
CC(=O)Nc1nnc(S(N)(=O)=O)s1,87% (inactive),89%
O=C(/C=C/c1ccco1)NCc1ccc2c(c1)OCO2,79% (inactive),77%

Compound,plasma membrane CFTR intensity,total CFTR intensity
COc1cc(CNCc2ccc(OC)c(OC)c2OC)cc(OC)c1,85% (inactive),79%
CCN(CC)CCOC(=O)C1(C2CCCCC2)CCCCC1,120% (active),123%
COc1ccc2c(c1OC)C(C1c3c(cc4c(c3OC)OCO4)CCN1C)OC2=O (stereo unspecified),116% (inactive),112%
CC1CCCc2sc3ncn(N)c(=N)c3c21 (stereo unspecified),71% (inactive),71%
COC(=O)C1[C@H]2C(=O)N(Cc3cccs3)C[C@]23C=C[C@H]1O3 (stereo partly specified),92% (inactive),95%
CC(=O)[C@H]1CC[C@H]2[C@@H]3CCC4=CC(=O)CC[C@]4(C)[C@H]3CC[C@]12C,81% (inactive),85%
Cc1cc(O)c2/c(=N/N)c(-c3csc(C)n3)coc2c1,69% (inactive),71%
COc1ccc(C2C(C(=O)c3ccco3)=C(O)C(=O)N2CC2CCCO2)cc1 (stereo unspecified),79% (inactive),83%
COc1ccccc1NC(=O)N1CCc2[nH]c3ccc(Cl)cc3c2C1,92% (inactive),84%
O=C(O)C(O)c1ccccc1 (stereo unspecified),89% (inactive),81%
Fc1ccc(C(c2ccc(F)cc2)N2CCN(C/C=C/c3ccccc3)CC2)cc1,99% (inactive),120%
CCOC(=O)Cn1c(C)cc(=O)c2ccccc21,114% (inactive),113%
C=CCC1(Cl)C(=O)C(Cl)=C(N2CCOCC2)C1(OC)OC (stereo unspecified),77% (inactive),77%
CCNC(=O)c1sc2cc(C)ccc2c1Cl,92% (inactive),95%
CC(=O)c1c(N)nc2n(c1=O)CCCCC2,80% (inactive),78%
O=C(Oc1ccccc1)Oc1ccc2c(c1)oc(=O)c1ccccc12,120% (active),140%
COc1ccc2c(c1OC)C(=O)NC(C)=C(C(=O)OC(C)(C)C)C2O (stereo unspecified),87% (inactive),90%
COc1ccc(/C=N\NC(=O)CCc2c(C)n[nH]c2C)c(OC)c1OC,82% (inactive),77%
CC1=C/C(=N\N=C2/NC(=O)C(CC(=O)Nc3ccccc3F)S2)CC(C)(C)C1 (stereo unspecified),65% (inactive),65%
CCOc1ccc(C(=O)NC(C)C2COc3ccccc3O2)cc1 (stereo unspecified),82% (inactive),80%
CC1(C)O[C@@H]2C[C@H]3[C@@H]4CCC5=CC(=O)C=C[C@]5(C)[C@@]4(F)[C@@H](O)C[C@]3(C)[C@]2(C(=O)CO)O1,109% (inactive),114%
C#C[C@]1(O)CC[C@H]2[C@@H]3CCc4cc(OC5CCCC5)ccc4[C@H]3CC[C@@]21C,41% (inactive),30%

Compound,plasma membrane CFTR intensity,total CFTR intensity
COc1ccc2c(CC(=O)NCC3CCC(C(=O)O)CC3)cc(=O)oc2c1 (stereo unspecified),92% (inactive),94%
CN/C(=C/[N+](=O)[O-])NCCSCc1ccc(CN(C)C)o1,88% (inactive),83%
CC(=O)N1c2ccccc2C(C)=CC1(C)C,80% (inactive),87%
COc1ccc(CNC(=O)c2cc3c(=O)n4ccccc4nc3n(Cc3cccnc3)c2=N)cc1,556% (inactive),561%
CC(=O)SC1CC2=CC(=O)CCC2(C)C2CCC3(C)C(CCC34CCC(=O)O4)C12 (stereo unspecified),177% (active),233%
Cc1csc(N)n1,86% (inactive),87%
CCc1cccc2c1NC1(CCCC1)CC2C (stereo unspecified),74% (inactive),89%
Cc1ccc(N2CCN(C(=S)c3ccc(-c4cccc([N+](=O)[O-])c4)o3)CC2)cc1,81% (inactive),80%
COc1cc(C(=O)Nc2ccc(N(C)C)cc2)c([N+](=O)[O-])cc1OC,100% (inactive),106%
O[C@@H](CNC[C@H](O)c1ccccc1)c1ccccc1,90% (inactive),84%
Cn1c(=O)[nH]c(=O)c2c1nc(Br)n2CCCO,81% (inactive),84%
CC[N+]1(C)CC2CCC(C)(C1)C2(C)C (stereo unspecified),72% (inactive),75%
CC(C)OC(=O)C1C(=O)CC(C)(O)C(C(=O)OC(C)C)C1c1cccc(O)c1 (stereo unspecified),77% (inactive),78%
COc1ccc(C(=O)CC2OC(=O)c3c2ccc(OC)c3OC)cc1 (stereo unspecified),118% (inactive),115%
CC(=O)N=c1sc(S(N)(=O)=O)nn1C,125% (active),144%
CC(=O)Nc1nc(CCC(C)C)cc2c1c(=O)oc1ccccc12,77% (inactive),80%
CNC[C@H](O)c1ccc(O)c(O)c1,101% (active),120%
Cc1ncc(CN2CCC(CO)(CCc3ccccc3)CC2)s1,75% (inactive),75%
CC(=O)NC(Cc1ccccc1)C(=O)OCC(=O)c1ccccc1 (stereo unspecified),77% (inactive),78%
COc1cc(CNc2nnnn2C)ccc1OCc1ccc(F)cc1Cl,79% (inactive),78%
Fc1ccccc1CNCCC(Cc1ccccc1)c1ccc2c(c1)OCO2 (stereo unspecified),171% (inactive),228%
CCNC(=O)C(Cc1ccccc1)NC(=O)OCc1ccccc1 (stereo unspecified),81% (inactive),80%

Compound,plasma membrane CFTR intensity,total CFTR intensity
CCCCOc1cc(C(=O)NCCN(CC)CC)c2ccccc2n1,105% (inactive) and 91% (inactive),109% and 93%
CC1(C)C(=O)OC(c2cccs2)C2(CCCCC2)C1=O (stereo unspecified),102% (inactive),110%
CCN1C(=O)C(CC(=O)Nc2ccc(F)cc2)N(Cc2ccc3c(c2)OCO3)C1=S (stereo unspecified),81% (inactive),81%
O=C(CN1C(=O)c2ccccc2C1=O)Nc1cccc([N+](=O)[O-])c1,90% (inactive),91%
O=C(CCCC(=O)OCC1CCCO1)OCC1CCCO1 (stereo unspecified),84% (inactive),84%
CC(C)CN1CCN(Cc2cccn2-c2ccccn2)CC1CCO (stereo unspecified),88% (inactive),88%
Cc1ccc(-c2nn(-c3cccc(F)c3)cc2CN2CCN(c3ccccn3)CC2)o1,69% (inactive),69%
COC(=O)c1ccc(NC(=O)c2ccccc2SC)cc1,81% (inactive),79%
CCOC(=O)C1C(=O)CC(C)(O)C(C(=O)OCC)C1/C=C/c1ccccc1 (stereo unspecified),95% (inactive),102%
O=C(NCC1CCCO1)c1ccc(OC2CCN(C(=O)C3CC3)CC2)cc1 (stereo unspecified),83% (inactive),76%
CC(C)Cc1nc(NCCN2CCOCC2)c(C#N)c2c1COC(C)(C)C2,96% (inactive),92%
Cc1ccc(/C=N/NC(=O)C2(C)CC2(Br)Br)cc1 (stereo unspecified),82% (inactive),80%
O=C(OCC1CCCN2CCCCC12)c1ccc2c(c1)OCO2 (stereo unspecified),85% (inactive),81%
CCn1c(C)cc2c(c1=O)C(c1ccccc1)C(C(=O)OC)=C(N)O2 (stereo unspecified),90% (inactive),94%
FC(F)(F)c1ccc(-c2noc(CN3CCCN(C4CCCCC4)CC3)n2)cc1,95% (inactive),100%
O=C1CN(O)C=C2N=c3ccccc3=C2N1c1ccc([N+](=O)[O-])cc1,72% (inactive),74%
CC1=CC(C)(C)N2C(=O)C3(NCCc4c3[nH]c3ccccc43)c3cc(C)cc1c32 (stereo unspecified),108% (active),129%
COc1ccc2[nH]cc(CCNC(=O)C3CCCNC3=O)c2c1 (stereo unspecified),87% (inactive),85%
CCC(CO)NCCNC(CC)CO (stereo unspecified),86% (inactive),88%
O=C1CC(c2ccc(OCCCCCOc3ccc(C4CC(=O)NC4=O)cc3)cc2)C(=O)N1 (stereo unspecified),96% (inactive),95%
Cc1cc(-c2nn(-c3ccccc3F)cc2CN2CCCC(O)C2)c(C)s1 (stereo unspecified),75% (inactive),76%
NC12CC3CC(C1)CC(O)(C3)C2,89% (inactive),91%
